One assay has as its system W2. The assay can be described thus: qHTS profiling for inhibitors of Plasmodium falciparum proliferation (AID 504749). Conditions: P. falciparum in erythrocytes, SYBR Green DNA, 72 h; series mostly up to 28.7 µM. The essentials:
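Quantitative HTS: compounds pinned into medium, infected erythrocytes added (0.3% parasitemia, 2.5% hematocrit), 72 h culture at 37 C under 5% CO2. Saponin/Triton lysis with SYBR Green I, overnight RT, then fluorescence read.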

A further assay has as its system CRL-7250. The assay can be described thus: Cytotoxic Profiling of Annotated Libraries Using Quantitative High-Throughput Screening (AID 1296008). As to max response: % is scaled to controls: 0 for no effect and ±100 for the full control effect. Conditions: Five cell lines viability, CellTiter-Glo ATP luminescence, 48-72 h; max response: hits give low values. The essentials:
(§1)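 Compounds were pin-transferred onto cells and incubated 48 or 72 hr at 37 degree Celsius, 95% humidity. CellTiter-Glo was added, plates sat 10 min at room temperature, then ATP-coupled luminescence was imaged as the viability read-out.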

For another assay, the system named is KB-3-1. The description is as above. Conditions: Five cell lines viability, CellTiter-Glo ATP luminescence, 48-72 h; max response: hits give low values. A digest of the protocol: as §1
A general note: ATP-based viability assays read luminescence as a measure of living cells.

The next assay concerns NIH3T3. The assay is described as above. Conditions: Five cell lines viability, CellTiter-Glo ATP luminescence, 48-72 h; max response: hits give low values. The essentials: as §1
The next assay concerns HEK293. Described as above. Conditions: Five cell lines viability, CellTiter-Glo ATP luminescence, 48-72 h; max response: hits give low values. The essentials:
as §1

The next assay concerns MCC-13. As to the kind of experiment: qHTS assay to identify novel small-molecules to repurpose for Merkel cell carcinoma treatment (AID 1296009). As to activity change, negative = cytotoxicity: % is scaled to controls: 0 for no effect and ±100 for the full control effect. Conditions: MCC and control cell lines, CellTiter-Glo viability, 72 h; series mostly up to 46 µM. A digest of the protocol: (§2)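 Viability readout: ATP luminescence (CellTiter-Glo) after 72 hr drug exposure at 37 degree celsius. Dose-response format was 8 points for NPC and 11 points for MIPE; data normalized to in-plate controls.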
On the technique in general: Quantitative high-throughput screening tests each substance at several concentrations.

The subject of assay [1] is HaCat. The assay can be described thus: Cytotoxic Profiling of Annotated Libraries Using Quantitative High-Throughput Screening (AID 1296008). As to max response: % is scaled to controls: 0 for no effect and ±100 for the full control effect. Conditions: Five cell lines viability, CellTiter-Glo ATP luminescence, 48-72 h; max response: hits give low values. A digest of the protocol: as §1
Another assay has as its system MCC-26. The assay can be described thus: qHTS assay to identify novel small-molecules to repurpose for Merkel cell carcinoma treatment (AID 1296009). As to activity change, negative = cytotoxicity: % is scaled to controls: 0 for no effect and ±100 for the full control effect. Conditions: MCC and control cell lines, CellTiter-Glo viability, 72 h; series mostly up to 46 µM. The essentials: as §2
Assay [2] deals with HACAT. The description is as above. Conditions: MCC and control cell lines, CellTiter-Glo viability, 72 h; series mostly up to 44.8 µM. A digest of the protocol: as §2

Several values for one entry are separate records, joined by “and”; a condition that tells them apart may be missing. Equal values may be shown once. Inconclusive results are not listed. Some structures have more than one record in an assay (separate samples or runs), and their calls can disagree. A number with no mark means an inactive call. Activity calls are given as the source filed them. Calls follow the shape of the dose curve; as a rule, active = well fitted inhibition curve with a large enough effect; inconclusive = small, poorly fitted or top-dose-only effect; inactive = flat fitted curve, though single readings scatter.
Also: nearly all actives have a fitted effect of over 60% in size.
Potency is read from the fitted curve at half-maximal effect.

For `COc1cc(C(=O)NS(=O)(=O)c2ccccc2C)ccc1Cc1cn(C)c2ccc(NC(=O)OC3CCCC3)cc12`, the Potency in the assay with W2 is 7.57 µM (active). The call in the assay with CRL-7250 was inactive. For the same molecule, the max response in the assay on KB-3-1 is -2.66%.

For the molecule `CNc1nccc(-c2cccnc2Oc2cc(C(=O)Nc3cccc(C(F)(F)F)c3)ccc2C)n1`, the values for the Potency with CRL-7250 and in the assay with NIH3T3 were 7.31 µM (active) and 18.4 µM (active), respectively. Besides, the call in the assay with KB-3-1 was inactive.

`O=C(NC1CCNCC1)c1[nH]ncc1NC(=O)c1c(Cl)cccc1Cl`: the values for the Potency in the assay with CRL-7250, in the assay on HEK293 and in the assay with NIH3T3 were 0.332 µM (active), 0.264 µM (active) and 13.2 µM (active), respectively.

For the molecule `NC(=O)c1cccc2cn(-c3ccc([C@@H]4CCCNC4)cc3)nc12`, the max response is -21.5% and 4.62% with CRL-7250; -3.07% and -13.7% in the assay on KB-3-1; -38.6% and -0.532% in the assay with NIH3T3. Moreover, in the assay with HEK293, the Potency was 6.51 µM (active). Also, the Potency entry in the assay on MCC-13 is “inactive”.

Turning to `CCC(=C(c1ccccc1)c1ccc(OCCN(C)C)cc1)c1ccccc1`, the max response in the assay with CRL-7250 is 3.45%; in the assay on HaCat [1] it was 2.08%; in the assay with KB-3-1 it was -16.9%; in the assay on NIH3T3, 1.38%. The Potency entry with MCC-13 and in the assay on MCC-26 was “inactive” throughout.

As to `Cn1c2cc(S(C)=O)sc2c2cnn(Cc3cccc(N)c3)c(=O)c21` (stereo unspecified), the max response in the assay with CRL-7250 was 0.238%; with HaCat [1] it was -2.01%; with KB-3-1 it was -13.5%; with NIH3T3 it was -11.6%. The Potency entry with MCC-13 and in the assay with MCC-26 was “inactive” throughout.

For `C=CC(=O)N1CCC[C@@H](n2nc(-c3ccc(Oc4ccccc4)cc3)c3c(N)ncnc32)C1`, the max response in the assay on CRL-7250 is 2.95%; with KB-3-1, -15.2% and 0.931%. Besides, the Potency with HaCat [1] was 1.32 µM (active); with HACAT [2], 1.3 µM (active). Besides, the Potency result in the assay with MCC-13 was “inactive”.

As to `Cc1cc(C(=O)N2CCN(c3cccc(Cl)c3)CC2)n(-c2ccccc2)n1`, the Potency in the assay with CRL-7250 was 4.69 µM (active) and 5.8 µM (active); with HEK293 it was 526 nM (active) and 1.46 µM (active); in the assay on KB-3-1, 833 nM (active) and 1.64 µM (active).

With `Cc1ccc(C(=O)Nc2cccc(C(F)(F)F)c2)cc1-c1ccc2nc(NCCN3CCOCC3)ncc2c1`, the Potency with CRL-7250 was 4.18 µM (active) and 7.31 µM (active); in the assay with HaCat [1] it was 6.51 µM (active); in the assay with KB-3-1, 16.6 µM (active); in the assay with NIH3T3, 10.5 µM (active) and 18.4 µM (active); in the assay with MCC-13, 11.8 µM (active); in the assay on MCC-26, 18.7 µM (active).

In the case of `COc1ccc(CC2c3cc(OC)c(OC)cc3CC[N+]2(C)CCC(=O)OCCCCCOC(=O)CC[N+]2(C)CCc3cc(OC)c(OC)cc3C2Cc2ccc(OC)c(OC)c2)cc1OC` (stereo unspecified), the max response is -0.557% with CRL-7250; 3.6% with HaCat [1]; 4.25% and 0.363% in the assay on KB-3-1; -6.84% with NIH3T3. The activity change, negative = cytotoxicity is -6.08% [at 9.22 µM] with MCC-13 and 2.59% [at 9.22 µM] in the assay on MCC-26.

Consider `Cn1c2ccccc2c2c3c(c4c5ccccc5n(CCC#N)c4c21)CNC3=O`, for which the Potency in the assay on CRL-7250 was 14.6 µM (active); in the assay with HEK293, 2.35 µM (active) and 7.31 µM (active); in the assay on NIH3T3 it was 10.5 µM (active). The max response with KB-3-1 was 4.23% and -14.5%; in the assay on NIH3T3, -14.2%.

For `C=C1C(=CC=C2CCCC3(C)[C@@H]([C@H](C)C=CC=CC(O)(CC)CC)CC[C@@H]23)C[C@@H](O)C[C@@H]1O` (stereo partly specified), the max response with CRL-7250 was 4.9%. Besides, the call in the assay on HaCat [1] and in the assay with KB-3-1 was inactive. Also, the Potency entry with HACAT [2] and with MCC-13 was “inactive” in each case.

For the molecule `CCN(CC)CCNC(=O)c1ccc2nc(-c3ccccc3)c(-c3ccc(CN4CCC(n5c(=O)[nH]c6ccccc65)CC4)cc3)nc2c1`, the Potency in the assay with CRL-7250 is 9.35 µM (active); in the assay with HEK293, 2.96 µM (active) and 8.2 µM (active); in the assay with NIH3T3, 10.5 µM (active); with MCC-13, 8.33 µM (active).

With `C=C1C(=CC=C2CCC[C@]3(C)[C@@H]([C@H](C)C=C[C@H](C)C(C)C)CC[C@@H]23)C[C@@H](O)C[C@@H]1O`, the max response in the assay on CRL-7250 was -0.207%. Also, the molecule was called inactive with HaCat [1] and with KB-3-1. Further, the Potency result in the assay with HACAT [2] is “inactive”. For the same molecule, the Potency in the assay with MCC-26 was 14.8 µM (active).

In the case of `Cc1cn2c(-c3cn[nH]c3)cnc2c(Nc2ccc(C(=O)N3CCNCC3)cc2F)n1`, the Potency was 6.51 µM (active) in the assay on CRL-7250 and 16.4 µM (active) with HEK293. Further, the Potency entry in the assay with MCC-13 and in the assay on MCC-26 was “inactive” each time.

Consider `Nc1ccc(C(=O)c2cc3c(ccc4ccccc43)[nH]2)cc1`, for which the max response with CRL-7250 is -31%. Further, the Potency is 2.96 µM (active) in the assay on HEK293 and 4.18 µM (active) with KB-3-1. In the assay with MCC-26, the Potency entry is “inactive”.

Take `c1cc(-c2cnn3cc(-c4ccc(OCCN5CCCCC5)cc4)cnc23)ccn1`: the Potency in the assay on CRL-7250 is 6.62 µM (active); in the assay with HEK293 it was 3.32 µM (active); in the assay with KB-3-1, 3.72 µM (active); in the assay with NIH3T3, 0.372 µM (active); in the assay with MCC-13 it was 16.6 µM (active).

In the case of `Cc1cc(Nc2cc(CN3CCOCC3)c3nc(C)c(Cc4ccc(Cl)cc4F)n3n2)n[nH]1`, the Potency in the assay on HEK293 was 11.8 µM (active) and 16.4 µM (active); with HaCat [1], 14.8 µM (active); with KB-3-1, 4.18 µM (active) and 5.17 µM (active); in the assay on NIH3T3, 13.2 µM (active) and 11.6 µM (active). In addition, in the assay with HaCat [1], the max response was -23.1%.

As for `COc1cc2c(NC3CCN(C(C)C)CC3)nc(C3CCCCC3)nc2cc1OCCCN1CCCC1`, the Potency with CRL-7250 is 8.33 µM (active) and 4.11 µM (active); in the assay with HEK293, 7.43 µM (active) and 5.8 µM (active). Further, in the assay on MCC-13, the Potency result is “inactive”.

As for `CCN(CC)CCCCNc1ncc2cc(-c3cc(OC)cc(OC)c3)c(NC(=O)NC(C)(C)C)nc2n1`, the Potency with CRL-7250 was 0.264 µM (active); in the assay on HEK293, 4.18 µM (active). Further, the max response with KB-3-1 was -22.2%. The Potency entry in the assay on MCC-13 and in the assay on MCC-26 was “inactive” throughout.

For the origin of these results see PubChem BioAssay (NCATS).
